The panel holds about 79,000 compounds, 15% with a hit somewhere; the sample as a whole holds those more often. Calls of active or inactive are those of the source. Cut-off read from the data, not from the text of the source: active = growth inhibition above about 70%; inactive = the rest.
assay: NCI Yeast Anticancer Drug Screen. Data for the rad52 strain (AID 147);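 note: 0% = growth of vehicle-treated control cultures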; conditions: S. cerevisiae rad52 mutant growth inhibition; at 11.0 µM; active compounds read high
Procedure, shortened: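 Growth of repair-deficient yeast cells was compared between compound-treated and vehicle-treated cultures to give percent inhibition.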

Compound	growth inhibition
COc1ccc2nc3cccc([N+](=O)[O-])c3c(NCCNCCN(C)C)c2c1	-6% (inactive)
Cc1cccc(/C=N/NC(=S)NC2CCCCC2)n1	-8% (inactive)
COC(=O)C(=O)c1c(-c2ccc(Cl)c(Cl)c2)[nH]c2[nH]n(-c3ccccc3)c(=O)c2c1=O	37% (inactive)
c1ccc([P+](CCN2Cc3ccccc3C2)(c2ccccc2)c2ccccc2)cc1	39% (inactive)
Cc1cc(C)c2[s+]snc2c1	16% (inactive)
CC(C)(Br)C(=O)/C=C/c1ccccc1	47% (inactive)
Cc1ccc(S(=O)(=O)NC(=O)C2C(=O)CC3(CCCCC3)CC2=O)cc1	-34% (inactive)
NC(=S)N1N=C2c3ccccc3CC[C@H]2[C@@H]1c1ccc(Cl)cc1	39% (inactive)
O=[N+]([O-])/C=C/c1cc2ccc3ccccc3c2[nH]1	83% (active)
O=C1C(=C2CCCC2)CCC1CN1CCCCC1 (stereo unspecified)	20% (inactive)
OC(CC(O)(C(F)(F)F)C(F)(F)F)c1ccc(C(O)CC(O)(C(F)(F)F)C(F)(F)F)cc1 (stereo unspecified)	95% (active)
COc1cc2c(cc1OC)[C@@H](Nc1ccc(C#N)cc1)C1COC(=O)[C@@H]1C2c1cc(OC)c(O)c(OC)c1 (stereo partly specified)	81% (active)
O=c1cccccc1[O-].O=c1cccccc1[O-].O=c1cccccc1[O-].[Eu+3]	32% (inactive)
O=C1c2ccccc2C(=O)c2sc(Nc3ccccc3Cl)nc21	90% (active)
NC(CCCCCCCCCCCCC(N)C(=O)c1ccccc1)C(=O)c1ccccc1 (stereo unspecified)	88% (active)
CC1=C(C)C(=O)C2=C(OCCO2)C1=O	1% (inactive)
c1ccc(-c2cc(C3CO3)c3ccccc3n2)cc1 (stereo unspecified)	19% (inactive)
S=C1C(=Nc2ccccc2)N(c2ccccc2)/C(=N\c2ccccn2)N1c1ccccc1	44% (inactive)

Compound	growth inhibition
CCC(OC(C)=O)C1CC(C(C)C)CCC1C (stereo unspecified)	4% (inactive)
CC(C)=CCc1c2c(c(O)c3c(=O)c(-c4ccc(O)c(O)c4)coc13)C=CC(C)(C)O2	96% (active)
O=C(NC(N1CCN(c2cc3c(cc2F)c(=O)c(C(=O)O)cn3C2CC2)CC1)(C(F)(F)F)C(F)(F)F)c1ccccc1	17% (inactive)
Fc1cc(F)c(F)c(S)c1F	-38% (inactive)
COc1ccc2cc3c4cc5c(cc4cc[n+]3cc2c1OC)OCO5	75% (active)
CCCCCCCCNCCCCCCCC	76% (active)
Nc1cc(Cl)ccc1Nc1ccccc1	-27% (inactive)
O=C(/C(=C/c1ccc(O)cc1)c1ccccc1)c1ccccc1	-14% (inactive)
O=Cc1ccccc1C=O	-7% (inactive)
C1=CCN([B-](c2ccccc2)[C+]2CCCCC2)C=C1	1% (inactive)
CC/C(=C(\c1ccccc1)c1ccc(OCC[N+](C)(C)C)cc1)c1ccccc1	99% (active)
O=S(=O)(c1cccc(C(F)(F)F)c1)N1c2ccccc2-n2cccc2C1c1cccnc1 (stereo unspecified)	87% (active)
Nc1ccc2c(c1)C(=O)c1c(F)cccc1-2	17% (inactive)
CN(C)/C(=N/C(=S)Nc1ccccc1)SCc1ccccc1	-2% (inactive)
CCN(CC)C(=S)N/N=C(\C)c1ccccc1O	-1% (inactive)
CC(C)OC(=O)NNc1cc(Cl)ccc1Cl	41% (inactive)
CC(C)CCC[C@@H](C)[C@H]1CC[C@H]2[C@@H]3CC[C@H]4C[C@H](N)CC[C@]4(C)[C@H]3CC[C@]12C	-3% (inactive)
O=C1c2ccccc2-c2ccc(N=Cc3ccccc3)cc21	10% (inactive)
